Among all 220,000 compounds or so, about 5,700 (2.6%) were called active. A call without a number means that no potency is given here. Not shown: some 18% with an inconclusive outcome. This is one part of a sample in which actives are shown more often than they occur. Values without a mark were called inactive. The call rests on the fitted dose curve; in most records, active means well fitted inhibition curve with a large enough effect; inconclusive means small, poorly fitted or top-dose-only effect; inactive means no such curve, though single readings can be large or run the other way.
molecular target: Lysine-specific demethylase 5B (Homo sapiens) (UniProt Q9UGL1); experiment: Primary screen for KDM5B Histone Demethylases FDH-coupled qHTS; details: FDH-coupled NADH fluorescence (FDH is formaldehyde dehydrogenase); series mostly up to 57.7 µM; further: nearly all actives have a fitted effect of over 70% in size
From the text: Assay Submitter (PI): Qin Yan, Ph.D. (Yale University) and Xiaodong Cheng, Ph.D. (MD Anderson) This project was funded as part of the NCI NEXT Program and Chemical Biology Consortium (CBC) The histone demethylases, KDM5A and KDM5B catalyze the demethylation of lysine 4 on histone H3 (H3K4me3/2). They are overexpressed in a variety of cancers and have been implicated in cancer cell growth, metastasis, drug resistance, and tumor growth. KDM5A is amplified and overexpressed in breast and gastric cancer; and is translocated in leukemia. While KDM5B is highly expressed in human mammary tumors and breast cancer cell lines, but not in normal adult breast tissue. Moreover, knockdown of KDM5B leads to upregulation of tumor suppressor genes, including BRCA1. The goal of this project is to employ qHTS to identify selective small molecule inhibitors of KDM5A/B demethylase activity to better understand the role of KDM5 in cancer and to develop novel therapies. We employed an FDH-coupled assay previously reported by Sakurai et al. to monitor in vitro KDM5 demethylase activity. Compounds showing dose response inhibition are re-acquired, validated, and tested for non-specific interference with the formaldehyde dehydrogenase (FDH) counterscreen. True inhibitors are validated using an AlphaLisa secondary screen, which employs an H3K4(me2-1)-specific antibody to monitor demethylation of a biotin-tagged H3K4(me3) peptide substrate. Inhibitors are profiled against KDM4A and KDM6A AlphaLisa counterscreens to determine level of demethylase specificity; and against the TruHits counterscreen to eliminate non-specific inhibitory activity on the AlphaLISA detection method. Selective inhibitors identified from the primary and secondary screening are tested in cells using immunofluorescence to monitor global H3K4 tri-methylation as a measure of KDM5A/B inhibition. Early Translation Branch (ETB) National Center for Advancing Translational Sciences (NCATS), Rockville, MD National Institute of Health (NIH), Bethesda, Maryland [1] Sakurai, M et al. A miniaturized screen for inhibitors of Jumonji histone demethylases. Mol Biosyst. 2010 Feb;6(2):357-64. doi: 10.1039/b912993f. Epub 2009 Oct 8.
Materials: 1536-well Black, solid bottom, medium binding assay plate is purchased from Greiner Bio-one. The enzymes (KDM5B) and substrate (H3K4me3/2) are provided by the principal investigators. The buffer for this assay is composed of 50mM HEPES at pH 7.5 with 0.01% Tween-20. FDH coupled Demethylase qHTS protocol: Three microliter enzyme mix (buffer + 200nM KDM5BDeltaAP final concentration) is dispensed into the assay plate using the BioRAPTR Flying Reagent Dispenser (FRD; […]). Compound (at various final concentration) and control solution is pin transferred to the assay plate using the Kalypsys 1536-pin tool apparatus. The assay plate is incubated for 10 min at room temperature followed by addition of 1uL substrate mix (buffer + 100uM ascorbic acid, 50uM ferrous ammonium sulfate, 12.5uM H3K4Me3, 25uM a-ketoglutarate, 0.25 mM NAD+, 0.25 U/mL formaldehyde dehydrogenase using the FRD yielding a total reaction volume of 4 uL. Initial fluorescence (Read1) is detected using the PerkinElmer ViewLux plate reader equipped with 340 nm excitation and 450 nm emission filters. The final fluorescence (Read2) signal is obtained after 30 min of room temperature incubation. Delta RFU is calculated (Read2 - Read1) and is used to generated dose response curves.
Potency means the concentration at half of the fitted maximal effect.

Sequence of Lysine-specific demethylase 5B (Homo sapiens) (Q9UGL1 whole entry, looked up): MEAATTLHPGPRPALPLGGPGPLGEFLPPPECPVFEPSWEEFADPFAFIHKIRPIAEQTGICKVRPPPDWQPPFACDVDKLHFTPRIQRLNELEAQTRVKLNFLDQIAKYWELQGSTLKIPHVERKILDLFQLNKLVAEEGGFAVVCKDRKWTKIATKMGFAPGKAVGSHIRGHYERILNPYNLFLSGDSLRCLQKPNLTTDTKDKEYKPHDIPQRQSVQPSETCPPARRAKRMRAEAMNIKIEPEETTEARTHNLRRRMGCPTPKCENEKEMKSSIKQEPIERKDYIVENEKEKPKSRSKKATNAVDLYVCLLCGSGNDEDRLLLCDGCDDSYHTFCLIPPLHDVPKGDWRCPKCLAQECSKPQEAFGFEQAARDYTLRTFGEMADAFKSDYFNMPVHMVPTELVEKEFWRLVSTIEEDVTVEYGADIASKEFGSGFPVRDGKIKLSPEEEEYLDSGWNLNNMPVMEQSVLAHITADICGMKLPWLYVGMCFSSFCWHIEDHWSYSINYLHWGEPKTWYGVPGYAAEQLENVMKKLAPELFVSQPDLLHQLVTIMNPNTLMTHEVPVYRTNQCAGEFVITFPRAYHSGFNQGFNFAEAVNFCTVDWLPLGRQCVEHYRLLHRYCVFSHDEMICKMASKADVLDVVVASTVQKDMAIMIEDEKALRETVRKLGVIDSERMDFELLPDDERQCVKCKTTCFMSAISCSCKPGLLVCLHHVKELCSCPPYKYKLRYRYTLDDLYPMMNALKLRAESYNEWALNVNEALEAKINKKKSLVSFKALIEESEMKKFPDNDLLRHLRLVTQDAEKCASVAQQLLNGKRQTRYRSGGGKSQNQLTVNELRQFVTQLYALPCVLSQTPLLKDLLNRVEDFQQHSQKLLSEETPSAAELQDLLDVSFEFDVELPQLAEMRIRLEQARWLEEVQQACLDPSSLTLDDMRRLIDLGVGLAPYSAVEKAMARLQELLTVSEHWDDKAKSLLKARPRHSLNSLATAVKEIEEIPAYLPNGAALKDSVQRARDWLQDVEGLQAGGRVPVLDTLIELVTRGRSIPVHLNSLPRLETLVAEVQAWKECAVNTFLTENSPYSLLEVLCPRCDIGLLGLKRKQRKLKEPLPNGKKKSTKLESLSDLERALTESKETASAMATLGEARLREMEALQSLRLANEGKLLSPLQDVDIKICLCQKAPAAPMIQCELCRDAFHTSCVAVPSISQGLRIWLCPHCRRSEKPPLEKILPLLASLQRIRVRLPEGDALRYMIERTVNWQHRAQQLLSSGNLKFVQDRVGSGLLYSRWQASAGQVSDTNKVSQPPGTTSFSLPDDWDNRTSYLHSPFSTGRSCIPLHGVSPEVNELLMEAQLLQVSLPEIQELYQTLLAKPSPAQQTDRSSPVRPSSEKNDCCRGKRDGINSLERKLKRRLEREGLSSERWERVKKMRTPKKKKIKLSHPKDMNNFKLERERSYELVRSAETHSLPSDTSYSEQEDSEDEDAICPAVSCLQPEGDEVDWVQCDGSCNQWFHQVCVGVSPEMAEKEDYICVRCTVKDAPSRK

Compound | Potency | activity change, negative = inhibition
CCCS(=O)(=O)N1CCC(Nc2nccnc2OCC)CC1 | 15.8 µM (active) | 
Cc1csc2nc(COc3ccc(NC(=O)C4CCCCC4)cc3)cc(=O)n12 | inactive | 
CCNC(=O)NC(=O)C(C)OC(=O)c1ccc(C(=O)OC)cc1 (stereo not drawn) | inactive | 
O=C(c1ccc(-c2ccc(N3CCCCC3)nc2)cc1)N1CCOCC1 | 28.2 µM (active) | 
O=C1NCc2ccccc2CC12CCCN(Cc1ccc(F)c(Cl)c1)C2 (stereo not drawn) | inactive | 
COC(=O)c1ccc(COc2c(Cl)cccc2Cl)cc1 | inactive | 
COc1ccc2nc(SCC(=O)Nc3ncccn3)[nH]c2c1 | inactive | 
CCn1c2c(c(=O)n1Cc1ccccc1)CCN(C(=O)Cc1ccc3c(c1)OCO3)C2 | inactive | 
O=C(O)CCn1ncc2cc(OC3CCN(C(=O)C4CCCC4)CC3)ccc21 | inactive | 
O=C(Nc1cccnc1)c1ccc2c(c1)OCCN(c1ccccc1)C2 | inactive | 
Cc1nn(-c2nc3c(c(=O)n(CCN4CCCCC4)c(=O)n3C)n2C)c(C)c1C | inactive | 
CC(Oc1ccc(Cl)cc1)c1nc(-c2ccc(Cl)cc2)no1 (stereo not drawn) | inactive | 
CC(C)c1nc2c(c(-c3ccc(Cl)cc3)n1)CN(C(=O)c1ccccc1)CC2 | inactive | 
COc1ccc(Nc2ccccc2)cc1 | inactive | 
Cc1ccc(-n2nnnc2C2(Nc3ccccc3)CCCC2)cc1 | inactive | 
Cc1nc(CCNS(=O)(=O)c2cccnc2)no1 | inactive | 
O=C(c1ccnc(-c2nnc3ccc(N4CCOCC4)nn23)c1)N1CCCCC1 | inactive | 
CCOC(=O)c1ccoc1CN1CCCC(O)C1 (stereo not drawn) | inactive | 
O=C(NCc1ccnc2[nH]ccc12)c1ccccn1 | inactive | 
Cc1cc2ccccc2n1CCNC(=O)c1ccc(F)cc1 | inactive | 
COC(=O)c1ccc(OCc2cccc(C#N)c2)c(OC)c1 | inactive | 
Cn1c(=O)[nH]c(=O)c2c1ncn2CC(O)c1ccccc1 (stereo not drawn) | inactive | 
CNC(=O)[C@@H]1CN(C(=O)c2n[nH]c3ccccc23)C[C@H]1COC | inactive | 
COc1cccc(-c2cc(C(=O)NCc3cc(C)on3)c3c(c2)N(C)CCO3)c1OC | 28.2 µM (active) | 
CC(=O)N1CC(CO)C2(CCN(C(=O)c3ccccc3Cl)CC2)C1 (stereo not drawn) | inactive | 
O=C(c1cc(-c2ccc(Cl)s2)nc2ccccc12)N1CCOCC1 | inactive | 

Compound | Potency | activity change, negative = inhibition
Cc1cnc(CCNC(=O)c2ccco2)n1C1CCC1 | inactive | 
CCCNC(=O)N1CC(Oc2ccc(-c3nc(C)no3)cc2)C1 | inactive | 
O=C(NCc1ccccn1)c1ccc2nccn2c1 | 31.6 µM (active) | 
O=C(CN1CCN(c2ccccc2)CC1)Nc1ccc(F)cc1 | inactive | 
CC(Sc1nc(CN2CCOCC2)nc2ccccc12)C(=O)NC1CCCCCC1 (stereo not drawn) | inactive | 
Cc1ccc(C(=O)N2CCN(c3oc(C4CC4)nc3C#N)CC2)c(C)c1 | inactive | 
Cc1cc(C)cc(C(=O)NC2CCN(c3cnn(C)c(=O)c3)CC2)c1 | inactive | 
COc1ccccc1N1CCN(C(=O)C2CCCN(C(=O)c3ccccc3)CCC(=O)NCC2)CC1 (stereo not drawn) | inactive | 
c1ccc(CNCc2cccc3ccccc23)cc1 | inactive | 
CCOC(=O)C(O)(c1ccc(N(CC)C(=O)Nc2ccc(Cl)cc2)cc1)C(F)(F)F (stereo not drawn) | inactive | 
Cc1nc(CNC(=O)[C@H]2CCC[C@@H](O)C2)nc2c1CCCC2 | inactive | 
O=C(Cn1cnc2c(Cl)cc(Cl)cc2c1=O)N(C1CCCC1)C1CCS(=O)(=O)C1 (stereo not drawn) | inactive | 
O=C(c1ccc2cc[nH]c2c1)N1CCN(Cc2cnc[nH]2)CC(O)C1 (stereo not drawn) | 25.1 µM (active) | 
CC(C)NC(=O)C1(CCO)CCN(c2ncccn2)C1 (stereo not drawn) | 31.6 µM (active) | 
CCCn1nc(C(=O)OCc2nc(N)nc(Nc3ccccc3C)n2)c2ccccc2c1=O | inactive | 
COCC1CN(C(C)=O)CC12CCN(Cc1ccccc1OC)CC2 (stereo not drawn) | inactive | 
Cn1c(SCC(=O)N2CCCC2)nnc1-c1ccc2c(c1)OCO2 | inactive | 
O=C(c1ccoc1)N1CCCN(C(=O)C2COc3ccccc3C2)CC1 (stereo not drawn) | inactive | 
Cc1nn(-c2ncnc3nc[nH]c23)c2c1C(c1ccc(F)cc1F)CC(=O)N2 (stereo not drawn) | inactive | 
Cn1cc(-c2cc3n(n2)CCC(=O)N3CC(=O)NC2CCCCC2)c2ccccc21 | inactive | 
CN(C)C[C@@H]1CN(S(C)(=O)=O)C[C@H]1NC(=O)c1ccc2ncccc2c1 | inactive | 
O=C(Nc1ccc(SC2CCCC2)cc1)C1CCCC1 | inactive | 
Cc1ccc(S(=O)(=O)N2CC(C)N(S(C)(=O)=O)C2)cc1 (stereo not drawn) | inactive | 
CSc1ccc(CN(C)S(=O)(=O)c2ccc3c(c2)OCCCO3)cc1 | inactive | 
COc1cccc(CNC(=O)N2CCCC3(C2)Nc2cccnc2NC3=NC2CCCC2)c1 (stereo not drawn) | 28.2 µM (active) | 
COC(=O)CC1c2cc(OC)c(OC)cc2CCN1Cc1nc(CC(C)C)no1 (stereo not drawn) | inactive | 

Compound | Potency | activity change, negative = inhibition
Nc1nc2c(s1)C(c1ccccc1)CC(=O)N2 (stereo not drawn) | 28.2 µM (active) | 
CC1CCC2CCCCC2N1C(=O)c1cc([N+](=O)[O-])cc([N+](=O)[O-])c1 (stereo not drawn) | inactive | 
O=C(CCNc1c(-c2ccc(F)cc2)nc2cnccn12)Nc1ccc2c(c1)OCO2 | 25.1 µM (active) | 
O=C(Nc1c(-c2ccc(F)cc2)nc2ccccn12)c1cccc(F)c1 | inactive | 
Cc1cccc(NC(=O)Nc2ccc(OCc3ccccc3)cc2)n1 | inactive | 
COc1ccc2c(c1)OCC(C(=O)NCc1cc3cc(OC)ccc3[nH]1)C2 (stereo not drawn) | 25.1 µM (active) | 
CN(C(=O)CCc1c[nH]c2ccccc12)C1CCCC1 | inactive | 
CN(C)C[C@@H]1CN(C)C[C@H]1NC(=O)c1ccnnc1 | inactive | 
COc1cccc(CC(=O)NC2CCN(c3cn[nH]c(=O)c3)CC2)c1 | inactive | 
CCCCn1cnc2c1c(=O)n(CC(=O)Nc1ccccc1C)c(=O)n2CCCC | inactive | 
CN1[C@@H](CCC(=O)N2CCN(c3ccccc3)CC2)CNC(=O)[C@H]2NCC[C@H]21 |  | 1.01% [at 86.2 µM]
COc1cccc(CN2Cc3nc(Nc4cccc(F)c4)ccc3OCC2=O)c1 | 28.2 µM (active) | 
Cc1ccc(C2=NC3(CCN(C(=O)c4ccc(C#N)cc4)CC3)ON2)cc1 | inactive | 
O=C(c1ccccc1)c1ccc(C(=O)N2CCN(c3ccccc3)CC2)cc1 | inactive | 
CN1CCC2(C1)CN(CC1CCOCC1)c1ccc(C(=O)NCCCn3ccnc3)cc12 (stereo not drawn) | 39.8 µM (active) | 
O=C(O)Cn1ccc2cc(OCCc3cccc(-c4cccnc4)c3)cnc21 | 35.5 µM (active) | 
CNC(=O)[C@@H]1CN(C(=O)Cc2cccnc2)C[C@H]1COC | inactive | 
CC(C)C(Nc1ccc([N+](=O)[O-])cn1)c1ccc(Cl)cc1 (stereo not drawn) | inactive | 
O=C(NCc1ccc(CN2CCCCC2)cc1)c1cc2ccccc2oc1=O | inactive | 
O=C(Nc1ccc(F)cc1)C1=C(N2CCCC2)c2ccccc2S1(=O)=O | inactive | 
Cc1ccc2[nH]cc(CCNC(=O)c3ccc(F)c(F)c3)c2c1 | inactive | 
CC1=NS(=O)(=O)N(Cc2ccccc2)C=C1C(=O)OCc1noc(C)n1 | inactive | 
COc1ccccc1C(=O)N1CCc2c(nc3cc(-c4ccccc4Cl)[nH]n3c2=O)C1 | 22.4 µM (active) | 
COc1ccc2[nH]c(C(=O)N[C@@H]3CN(S(C)(=O)=O)C[C@H]3CN(C)C)cc2c1 | 28.2 µM (active) | 
Cc1ccc(C2(O)CCN(C(=O)c3ccccc3-c3nn[nH]n3)CC2)nc1 | inactive | 
Cc1oc2ccn(Cc3cccc(F)c3)c(=O)c2c1C(=O)NCc1cccnc1 | inactive | 

Compound | Potency | activity change, negative = inhibition
CCc1ccccc1NC(=O)c1cc(C)nc2ccccc12 | inactive | 
Cc1ccc(CNC(=O)c2cccc3cccnc23)cc1 | inactive | 
Cc1ccc(OCc2nc3ccc(F)cc3[nH]2)cc1 | inactive | 
COc1ccc(OC)c(C2C(C#N)=C(N)Oc3cc(O)ccc32)c1 (stereo not drawn) | inactive | 
O=C(NC/C(=N/NC(=O)c1cccnc1)c1ccccc1)c1ccccc1 | inactive | 
O=C(CSc1nnc2ccc(-c3ccncc3)nn12)N1CCCCC1 | inactive | 
Cc1cccc(NC(CNS(=O)(=O)c2ccccc2)c2ccccc2)c1 (stereo not drawn) | inactive | 
COc1ccc(C2=NC(c3ccncc3)=Nc3ccc(Br)cc3N2)cc1 | inactive | 
O=C(NCCN1CCCCC1)C(=O)Nc1cccc2[nH]ccc12 | inactive | 
O=C(NCCCN1CCCC1)c1cccnc1 | inactive | 
O=C(CS(=O)(=O)Cc1coc(-c2ccc(F)cc2)n1)NC1CCCCCC1 | inactive | 
Cc1cccc(C(=O)N2CCCN(c3nnc4ccccn34)CC2)c1 | 28.2 µM (active) | 
COCCNC(=S)NC1CC(C)(C)NC(C)(C)C1 | inactive | 
Cc1cc(Br)ccc1NC(=O)CN(C)Cc1ncc(-c2ccc(F)cc2)o1 | inactive | 
CC/C(=N/N=C(/CC)c1ccccc1)c1ccccc1 | inactive | 
O=C(Cc1cccc(Cl)c1)N1CCC2(CC1)CN[S+](=O)([O-])c1cccnc1O2 | 79.4 µM (active) | 
COC(=O)COc1cccn2c(=O)c(-c3cc(C)n(-c4ccc(C)cc4C)n3)c(C)nc12 | 28.2 µM (active) | 
N#CC1(NC(=O)COC(=O)CCN=C2NS(=O)(=O)c3ccccc32)CCCCC1 | inactive | 
COCCOCC(=O)N1CCC2(CC1)c1[nH]c3ccc(OC)cc3c1CCN2C | 28.2 µM (active) | 
CC(C)(C)C(=O)N1CC[C@@H](CC(=O)O)[C@@H](CCN2CCN(c3cccc(C(F)(F)F)c3)CC2)C1 | inactive | 
CNC(=O)[C@@H](Cc1ccccc1)N1CCC[C@H]1C(=O)N1CCC1 | 28.2 µM (active) | 
CC1=C[C@@H](CNC(=O)C2CCCCC2)[C@H](C(C)C)C[C@H]1Cc1nc2ccc(F)cc2[nH]1 | inactive | 
CC(C)NC(=O)Nc1cccc(C(=O)Nc2cccc(Cl)c2)c1 | inactive | 
COc1ccc(NC(=O)Cc2c(C)c3ccc(OC)c(C)c3oc2=O)cc1OC | inactive | 
COC(=O)[C@@H](NC(=O)Nc1cc(-c2n[nH]c(=O)c3ccccc23)ccc1C)C(C)C | inactive | 
